# Data reported in PubChem BioAssay (NCATS).
# Where “and” joins values, the source holds several entries; their conditions need not be identical. Equal entries are not always repeated. Inconclusive results are not listed. Calls of active or inactive are those of the source. Unless noted, the call rests on the fitted dose curve.
# What was measured:
# [1] = target: Glucocorticoid receptor (Homo sapiens) (UniProt P04150); test: qHTS assay for small molecule antagonists of glucocorticoid receptor signaling (AID 588533; active means well fitted inhibition curve with a large enough effect in the signal ratio, with a control signal flat, not every such curve was filed as active; the % refers to the signal ratio;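 further: cells stimulated with 2 nM dexamethasone as agonist; on the % scale 0 is the no-effect control and ±100 the full control effect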)
# Procedure, shortened: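 Antagonist-mode qHTS: compound titrations added to GRE-bla HeLa cells, then dexamethasone 2 nM final; 18 h, 37 C. CCF4 FRET fluorescence normalized to dexamethasone and DMSO; IC50 from Hill fit.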
# [2] = qHTS assay for small molecule antagonists of peroxisome proliferator-activated receptor delta signaling (AID 588535); settings: HEK293T PPARd-UAS-bla, beta-lactamase FRET ratio, 18 h; 460 nm channel;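 further: cells co-treated with a PPAR-delta agonist as stimulator during compound exposure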
# Procedure, shortened: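 Compounds tested in titration on PPAR-delta-UAS-bla HEK293T cells grown in charcoal/dextran-stripped serum (2%); beta-lactamase activity read via CCF4 emission at 460 and 530 nm.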
# [3] = target: Peroxisome proliferator-activated receptor gamma (Homo sapiens) (UniProt P37231); test: qHTS assay for small molecule agonists of peroxisome proliferator-activated receptor gamma signaling (AID 588536; active means well fitted curve in the direction sought with a large enough effect in the signal ratio, with a control signal flat, not every such curve was filed as active; the % refers to the signal ratio;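 further: 0% = DMSO basal wells and 100% = rosiglitazone at 2 µM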)
# Procedure, shortened: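 Beta-lactamase reporter read-out: CCF4 fluorescence (ex 405, em 460/530 nm) after 2 h at RT. HEK293 GeneBLAzer cells were treated for 16 h at 37 C. Hill fits gave EC50 and efficacy versus 2 uM rosiglitazone (100%) and DMSO (0%).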
# [4] = target: Peroxisome proliferator-activated receptor gamma (Homo sapiens) (UniProt P37231); test: qHTS assay for small molecule antagonists of peroxisome proliferator-activated receptor gamma signaling (AID 588537; active means well fitted inhibition curve with a large enough effect in the signal ratio, with a control signal flat, not every such curve was filed as active; the % refers to the signal ratio;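 further: reporter cells co-stimulated with 50 nM rosiglitazone agonist during compound treatment; % of control where 0% means no effect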)
# Procedure, shortened: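 HEK293 cells, PPAR-gamma-UAS-bla, 3000/well. Pre-incubation 6-6.5 h, 37 C. Compound titration with rosiglitazone 50 nM final, 16 h. CCF4 dye, 2 h RT, dual-emission fluorescence.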
# [5] = target: Vitamin D3 receptor (Homo sapiens) (UniProt P11473); test: qHTS assay for small molecule antagonists of vitamin D receptor signaling (AID 588541);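 further: receptor activated by calcitriol during compound treatment; series mostly up to about 77 µM; on the % scale 0 is the no-effect control and ±100 the full control effect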
# Procedure, shortened: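 VDR-UAS-bla HEK293T cells (2000/well, 2% charcoal-stripped FBS) were treated with titrated compounds plus 1-alpha,25-dihydroxyvitamin D3 (50 nM or 3 nM final) for 16 h at 37 C. CCF4 beta-lactamase fluorescence was read; Hill fits gave IC50.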
# [6] = qHTS assay for small molecule agonists of retinoid X receptor alpha signaling (AID 588544); settings: HEK293T RXRa-UAS-bla, beta-lactamase reporter, 18 h; 530 nm emission;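 on activation: 0% = DMSO basal wells and 100% = reference agonist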
# [7] = target: Retinoic acid receptor RXR-alpha (Homo sapiens) (UniProt P19793); test: as above
# [8] = target: Thyroid hormone receptor beta (Homo sapiens) (UniProt P10828); test: qHTS assay for small molecule agonists of thyroid hormone receptor beta signaling (AID 588545);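 further: 0% = DMSO only and 100% = 10 nM T3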
# Procedure, shortened: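 TR-UAS-bla GripTite HEK 293 cells (2500/well, medium with 2% charcoal/dextran FBS) were treated in agonist mode for 18 h at 37 C, titrated. Beta-lactamase was read by CCF4 ratio after 2 h; normalized to 10 nM T3 (100%) and DMSO, Hill-fitted for EC50 and efficacy.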
# [9] = qHTS assay for small molecule antagonists of retinoid X receptor alpha signaling (AID 588546); settings: HEK293T RXRa-UAS-bla, beta-lactamase ratio, antagonist mode; measured here: W530 green channel, cytotoxicity proxy;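 further: cells stimulated with 9-cis-retinoic acid as agonist; on the % scale 0 is the no-effect control and ±100 the full control effect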
# Procedure, shortened: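 Beta-lactamase reporter inhibition, read as CCF4 fluorescence ratio (ex 405, em 460/530 nm) after 2 h at RT. HEK293T UAS-bla cells, 2500/well, were stimulated with 9-cis-RA at 500 or 100 nM final alongside test compound for 18 h at 37 C.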
# [10] = target: Glucocorticoid receptor (Homo sapiens) (UniProt P04150); test: qHTS assay for small molecule agonists of glucocorticoid receptor signaling (AID 588532; active means well fitted curve in the direction sought with a large enough effect in the signal ratio, with a control signal flat; the % refers to the signal ratio;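 further: 100% = dexamethasone at 0.1 µM and 0% = DMSO only wells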); settings: HeLa MMTV-bla, beta-lactamase ratio, agonist, 18 h; stronger effect = higher value; percent of dexamethasone control, DMSO zero
# Procedure, shortened: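 Stimulation of a glucocorticoid response element-driven beta-lactamase gene was measured in HeLa cells. Responses were scaled between DMSO basal and 0.1 uM dexamethasone, then fitted for half-maximal stimulation.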
# Sequence of Peroxisome proliferator-activated receptor gamma (Homo sapiens) (P37231 whole entry, looked up): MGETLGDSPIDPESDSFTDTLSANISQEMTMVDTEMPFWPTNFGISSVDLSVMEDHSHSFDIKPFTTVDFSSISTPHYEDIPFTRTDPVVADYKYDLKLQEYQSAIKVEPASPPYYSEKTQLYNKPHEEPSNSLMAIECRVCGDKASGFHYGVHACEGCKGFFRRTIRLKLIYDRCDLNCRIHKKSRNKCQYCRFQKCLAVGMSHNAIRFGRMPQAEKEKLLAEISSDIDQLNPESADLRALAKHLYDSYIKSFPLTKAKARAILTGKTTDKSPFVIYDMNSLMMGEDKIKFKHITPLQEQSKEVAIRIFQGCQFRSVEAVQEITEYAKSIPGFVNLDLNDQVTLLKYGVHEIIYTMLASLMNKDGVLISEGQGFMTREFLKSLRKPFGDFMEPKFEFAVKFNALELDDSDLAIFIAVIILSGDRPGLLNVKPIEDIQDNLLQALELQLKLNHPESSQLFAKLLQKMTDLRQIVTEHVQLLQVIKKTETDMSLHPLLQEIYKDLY
# Sequence of Glucocorticoid receptor (Homo sapiens) (P04150 whole entry, looked up): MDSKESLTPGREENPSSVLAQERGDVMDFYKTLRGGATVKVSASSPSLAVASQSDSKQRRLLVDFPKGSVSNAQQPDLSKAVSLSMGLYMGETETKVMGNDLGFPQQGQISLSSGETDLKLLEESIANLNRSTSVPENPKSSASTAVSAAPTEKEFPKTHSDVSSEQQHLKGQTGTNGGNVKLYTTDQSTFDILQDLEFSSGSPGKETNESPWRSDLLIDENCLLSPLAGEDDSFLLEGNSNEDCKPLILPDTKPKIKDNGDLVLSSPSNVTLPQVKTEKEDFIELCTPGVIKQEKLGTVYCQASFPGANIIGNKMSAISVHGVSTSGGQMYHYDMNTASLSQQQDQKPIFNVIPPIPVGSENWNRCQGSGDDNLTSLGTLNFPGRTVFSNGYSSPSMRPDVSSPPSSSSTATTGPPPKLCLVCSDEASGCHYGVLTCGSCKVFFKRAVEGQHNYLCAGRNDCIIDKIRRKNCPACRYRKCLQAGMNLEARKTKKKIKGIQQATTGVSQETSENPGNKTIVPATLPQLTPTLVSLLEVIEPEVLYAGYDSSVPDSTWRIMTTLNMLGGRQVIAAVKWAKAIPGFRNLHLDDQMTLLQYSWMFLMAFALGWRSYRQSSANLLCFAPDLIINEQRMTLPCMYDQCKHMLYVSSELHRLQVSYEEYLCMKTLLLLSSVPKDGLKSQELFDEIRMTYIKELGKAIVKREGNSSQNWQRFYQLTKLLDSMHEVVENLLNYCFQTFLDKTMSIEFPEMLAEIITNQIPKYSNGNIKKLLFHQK
# Sequence of Retinoic acid receptor RXR-alpha (Homo sapiens) (P19793 whole entry, looked up): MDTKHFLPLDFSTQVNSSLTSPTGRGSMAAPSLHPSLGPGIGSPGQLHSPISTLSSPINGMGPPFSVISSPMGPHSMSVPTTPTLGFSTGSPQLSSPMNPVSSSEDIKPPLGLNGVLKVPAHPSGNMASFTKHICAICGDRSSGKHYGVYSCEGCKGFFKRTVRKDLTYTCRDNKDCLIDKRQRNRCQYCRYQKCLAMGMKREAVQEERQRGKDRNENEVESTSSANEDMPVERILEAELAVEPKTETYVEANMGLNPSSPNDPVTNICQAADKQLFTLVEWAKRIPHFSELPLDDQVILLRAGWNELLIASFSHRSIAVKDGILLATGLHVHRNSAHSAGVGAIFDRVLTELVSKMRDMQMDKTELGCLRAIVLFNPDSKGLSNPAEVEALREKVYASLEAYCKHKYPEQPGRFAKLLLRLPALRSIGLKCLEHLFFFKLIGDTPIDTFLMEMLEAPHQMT
# Sequence of Thyroid hormone receptor beta (Homo sapiens) (P10828 whole entry, looked up): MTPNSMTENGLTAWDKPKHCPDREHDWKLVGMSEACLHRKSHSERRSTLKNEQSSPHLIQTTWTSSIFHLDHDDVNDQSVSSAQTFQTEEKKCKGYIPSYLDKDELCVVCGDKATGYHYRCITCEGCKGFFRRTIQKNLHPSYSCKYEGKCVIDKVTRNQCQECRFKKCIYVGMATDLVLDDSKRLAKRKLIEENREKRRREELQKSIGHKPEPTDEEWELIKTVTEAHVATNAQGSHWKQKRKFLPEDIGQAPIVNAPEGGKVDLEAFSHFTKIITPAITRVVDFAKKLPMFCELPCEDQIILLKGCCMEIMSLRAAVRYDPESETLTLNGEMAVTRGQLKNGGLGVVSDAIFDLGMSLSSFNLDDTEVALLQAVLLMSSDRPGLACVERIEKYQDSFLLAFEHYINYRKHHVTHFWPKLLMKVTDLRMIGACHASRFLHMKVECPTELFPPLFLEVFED
# Sequence of Vitamin D3 receptor (Homo sapiens) (P11473 whole entry, looked up): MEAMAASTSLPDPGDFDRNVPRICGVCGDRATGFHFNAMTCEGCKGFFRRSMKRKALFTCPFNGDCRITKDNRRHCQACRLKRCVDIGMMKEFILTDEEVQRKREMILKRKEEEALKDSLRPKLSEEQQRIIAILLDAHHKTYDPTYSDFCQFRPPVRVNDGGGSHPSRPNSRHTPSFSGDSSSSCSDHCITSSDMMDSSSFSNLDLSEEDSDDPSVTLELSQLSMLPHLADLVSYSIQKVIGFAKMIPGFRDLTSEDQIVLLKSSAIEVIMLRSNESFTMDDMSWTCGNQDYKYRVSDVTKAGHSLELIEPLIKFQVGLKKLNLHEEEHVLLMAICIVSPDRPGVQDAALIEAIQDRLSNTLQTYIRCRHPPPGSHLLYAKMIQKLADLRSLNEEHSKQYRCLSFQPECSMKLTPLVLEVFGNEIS
Compound,outcome [1],max response [2],outcome [3],outcome [4],outcome [5],max response [6],outcome [7],outcome [8],max response [9],activation [10]
CC(C)=CCC/C(C)=C/CO,inactive,-8.02%,inactive,inactive,inactive,-9.95%,inactive,inactive,-9.74%,–
CCCCCCCC(=O)OCC(COC(=O)CCCCCCC)OC(=O)CCCCCCC,inactive,17.8%,inactive,–,inactive,-2.18%,inactive,inactive,-12.4%,2.19% (inactive)
Nc1ccc(S(=O)(=O)c2ccc(N)cc2)cc1,–,-19.4% and 10.1%,inactive,inactive,–,9.37%,inactive,inactive,-11.9%,–
CC(=O)OCC(COC(C)=O)OC(C)=O,inactive,-24.1% and 22.8%,inactive,inactive,inactive,-12.6% and -13.8%,inactive,inactive,-8.38%,-5.82% (inactive)
C=CCNC(N)=S,–,13.5%,inactive,–,inactive,14.7%,inactive,inactive,-1.13%,–
COC(=O)c1ccc(O)cc1,inactive,34.1%,inactive,inactive,inactive,3.58%,inactive,inactive,-19.3%,15.6% (inactive)
Cc1ccc(C(C)C)c(O)c1,inactive,-0.969%,inactive,–,inactive,-0.0487%,inactive,inactive,-9.5%,-10.5% (inactive)
CCCC(O)C(CC)CO (stereo unspecified),–,2.27%,inactive,–,–,-0.667%,inactive,inactive,-4.1%,–
Cc1c(C(=O)NCCO)[n+](=O)c2ccccc2n1[O-],inactive,-20%,inactive,–,inactive,-9.58%,inactive,inactive,-9.28%,0.345% (inactive)
CC1CC(OC(=O)c2ccccc2O)CC(C)(C)C1 (stereo unspecified),inactive,23.9%,inactive,–,–,–,–,inactive,-9.52%,2.49% (inactive)
COc1ccc(O)cc1,inactive,3.48%,–,–,inactive,-5.99%,inactive,inactive,-9.24%,-2.84% (inactive)
O=C(c1ccccc1)C(O)c1ccccc1 (stereo unspecified),inactive,-5.59% and -16%,inactive,inactive,inactive,1.82% and 5.17%,inactive,inactive,-8.34%,2.68% (inactive) and -5.31% (inactive)
FC(F)(F)C(Cl)Br (stereo unspecified),inactive,-35.1%,inactive,inactive,–,-10.5%,inactive,inactive,-1.63%,-1.46% (inactive)
CCCCOC(=O)c1ccc(N)cc1,–,–,inactive,–,inactive,8.21%,inactive,inactive,-1.8%,-4.26% (inactive)
CC(=O)Nc1ccc(C(=O)O)cc1,inactive,–,inactive,inactive,–,-5.85%,inactive,inactive,-6.58%,-0.936% (inactive)
CC(=O)Nc1cccc(O)c1,–,–,inactive,–,–,11%,inactive,inactive,-5.06%,–

Compound,outcome [1],max response [2],outcome [3],outcome [4],outcome [5],max response [6],outcome [7],outcome [8],max response [9],activation [10]
Cc1cccc(Nc2ccccc2C(=O)O)c1C,inactive,–,–,–,–,–,–,inactive,–,–
Cc1cc(C)nc(NS(=O)(=O)c2ccc(N)cc2)n1,inactive,18.4% and -14.9%,inactive,–,–,-3.23% and 6.31%,inactive,inactive,1.53% and -6.64%,5.22% (inactive) and 0.742% (inactive)
O=C1c2cccc(O)c2C(=O)c2c(O)cccc21,–,–,–,inactive,–,–,–,–,–,–
O=C(OOC(=O)c1ccccc1)c1ccccc1,inactive,–,inactive,inactive,–,-15.8%,inactive,inactive,-16.7%,6.15% (inactive)
CCCCCC(N)=O,–,-31.8%,inactive,inactive,inactive,-21.2%,inactive,inactive,-2.91%,–
O=C(O)CCCCC1CCSS1 (stereo unspecified),inactive,4.26%,inactive,inactive,inactive,–,–,inactive,-14.4%,-0.0197% (inactive) and 20% (inactive)
CC(=O)NS(=O)(=O)c1ccc(N)cc1,inactive,26.9%,–,–,inactive,-19.7%,inactive,inactive,-14.4%,-1.25% (inactive)
Cc1c(N(C)C)c(=O)n(-c2ccccc2)n1C,inactive,15.6%,–,–,inactive,-14.4% and -18.2%,inactive,inactive,-6.41% and -1.97%,1.22% (inactive) and -3.75% (inactive)
OC[C@@H](O)[C@@H](O)[C@H](O)[C@H](O)CO,–,–,inactive,inactive,inactive,-0.766%,inactive,inactive,-16.3%,–
CC(=O)Nc1ccccc1,inactive,17.1%,inactive,inactive,inactive,-17.4%,inactive,inactive,-2.29%,-0.909% (inactive)
Cc1cc(=O)[nH]c(=S)[nH]1,inactive,–,inactive,inactive,inactive,-2.22%,inactive,inactive,-3.7%,-0.999% (inactive)
CC[N+](CC)(CC(=O)Nc1c(C)cccc1C)Cc1ccccc1,–,–,inactive,inactive,inactive,-1.28%,inactive,–,-13%,–
CCCCCCCCCCCCCCCCCCO,inactive,2.82%,inactive,inactive,inactive,-0.452%,inactive,inactive,4.76%,-8.91% (inactive)
CCN(CC)C(=O)c1cccc(C)c1,inactive,-21.8%,inactive,inactive,inactive,-4.92% and 6.96%,inactive,–,-0.756% and -2.65%,-2.58% (inactive) and -6.82% (inactive)
Cc1cc(O)cc(C)c1Cl,inactive,24.1%,inactive,inactive,–,-3.04%,inactive,inactive,-7.57%,–
O=C1C(c2[nH]c3ccccc3c2O)=Nc2ccccc21,inactive,32.9%,–,–,–,16.9%,inactive,inactive,0.17%,5.37% (inactive)
